One may read the AC50 as the midpoint of the concentration-response curve, whichever way the signal moves.

The structures appear in SMILES notation. Records with an inconclusive call do not appear. Activity calls are given as the source filed them. Rule for the calls, unless noted: active = hit-call score of the fitted dose curve at least 0.9, where 1 is the maximum; inconclusive = response in the unintended direction; inactive = score below 0.9.

Assay [1] has as its target Retinoic acid receptor alpha (Homo sapiens) (UniProt P10276). Nature of the assay: ATG_DR5_RAR_CIS: Attagene CIS-FACTORIAL HepG2 Assay for human Retinoic Acid Receptor Alpha (RARE), DR5 submotif (AID 2282934; active = hit-call score of the fitted dose curve at least 0.9, where 1 is the maximum; inactive = score below 0.9;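 for AC50: reporter responds to endogenous RAR alpha beta and gamma in HepG2 not RARA alone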). The note with it: HepG2 Attagene cis-factorial RARE DR5 reporter, mRNA; actives raise or lower the signal. A digest of the protocol: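 HepG2 cells transiently transfected with multiplexed reporter units under cis (DR5 RARE) promoters, so endogenous transcription factor activity is measured. After 24 h compound exposure, reporter mRNA is quantified by RT-PCR with fluorescent labelling and capillary electrophoresis; bidirectional fitting versus DMSO.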

Assay [2] addresses Bile acid receptor (Homo sapiens) (UniProt Q96RI1). Nature of the assay: ATG_IR1_CIS: Attagene CIS-FACTORIAL HepG2 Assay for human Nuclear Receptor Subfamily 1 Group H Member 4 (NR1H4), IR1 submotif (AID 2282946; active = hit-call score of the fitted dose curve at least 0.9, where 1 is the maximum; inactive = score below 0.9). The note with it: IR1 reporter transcription, actives raise or lower the signal. A digest of the protocol:
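Readout: reporter transcript levels by RT-PCR with fluorescent capillary electrophoresis, from HepG2 cells transiently transfected with multiplexed cis-regulated reporters and dosed 24 h. Gain- or loss-of-signal fitted versus DMSO negative control.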

Assay [3] is described as follows: ATG_PPRE_CIS: Attagene CIS-FACTORIAL HepG2 Assay for human Peroxisome Proliferator-activated Response Element (PPRE) (AID 2282958; active = hit-call score of the fitted dose curve at least 0.9, where 1 is the maximum; inactive = score below 0.9). The conditions noted are these: HepG2 PPRE cis-element reporter, Attagene transcription factor profiling; actives raise or lower the signal. A digest of the protocol: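 Cells are first transfected transiently with the multiplexed reporter library, then dosed for 24 h. Total RNA is reverse-transcribed, amplified, fluorescently end-labeled and HpaI-cut before capillary electrophoresis; activity is fitted bidirectionally against DMSO controls.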

The target of assay [4] is Nuclear receptor subfamily 1 group I member 3 (Homo sapiens) (UniProt Q14994). Nature of the assay: ATG_CAR_TRANS: Attagene TRANS-FACTORIAL HepG2 Assay for human Constitutive Androstane Receptor (CAR) (AID 2282969).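 Note: activators raise reporter mRNA above DMSO so AC50 marks induction.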 The conditions noted are these: HepG2 Attagene TRANS-FACTORIAL CAR reporter. Put shortly:
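Steps: transient transfection of HepG2 with multiple GAL4-UAS reporter units; 24 h compound incubation; RNA isolation, RT-PCR, 6-FAM primer extension, HpaI digest; capillary electrophoresis. Gain-of-signal relative to DMSO negative control.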

Assay [5] in a line: ATG_M_19_TRANS: Attagene TRANS-FACTORIAL HepG2 Assay for M19 Transcription Factor (Internal Marker) (AID 2282974). The conditions noted are these: HepG2 Attagene TRANS-FACTORIAL M19 internal marker reporter. Put shortly: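 Cells: human HepG2, transiently transfected with multiplexed reporter transcription units. Exposure: 24 h. Detection: RT-PCR of reporter mRNA with capillary electrophoresis. Analysis: gain-of-signal vs DMSO.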

The target in assay [6] is Oxysterols receptor LXR-alpha (Homo sapiens) (UniProt Q13133). Nature of the assay: ATG_LXRa_TRANS: Attagene TRANS-FACTORIAL HepG2 Assay for human Liver X Receptor alpha (LXRa) (AID 2282980). The conditions noted are these: HepG2 Attagene TRANS reporter, LXRa transactivation. A digest of the protocol: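 Read-out: reporter transcript levels by RT-PCR plus capillary electrophoresis, fluorescence intensity. Transiently transfected HepG2, exogenous NR-GAL4 chimera, GAL4-UAS reporters; 24 h compound exposure. Activity = increase over DMSO negative control.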
Chain of Oxysterols receptor LXR-alpha (Homo sapiens) (Q13133 whole entry, looked up, the tested form may be a part): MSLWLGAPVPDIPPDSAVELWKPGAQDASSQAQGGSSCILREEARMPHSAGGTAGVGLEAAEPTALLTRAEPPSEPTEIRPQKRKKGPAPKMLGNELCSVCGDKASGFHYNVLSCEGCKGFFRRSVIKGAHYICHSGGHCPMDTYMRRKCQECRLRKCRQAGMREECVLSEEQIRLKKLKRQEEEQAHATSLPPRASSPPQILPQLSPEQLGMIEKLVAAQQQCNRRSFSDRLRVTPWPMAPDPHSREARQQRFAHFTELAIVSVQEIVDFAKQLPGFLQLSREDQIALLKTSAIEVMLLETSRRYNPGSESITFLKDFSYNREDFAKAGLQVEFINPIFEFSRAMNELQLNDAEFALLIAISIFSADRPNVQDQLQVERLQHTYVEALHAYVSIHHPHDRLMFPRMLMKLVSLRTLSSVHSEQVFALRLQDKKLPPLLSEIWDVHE

Assay [7] in a line: ATG_NF_kB_CIS: Attagene CIS-FACTORIAL HepG2 Assay for human Nuclear Factor Kappa B (NF-kB) (AID 2282991; active = hit-call score of the fitted dose curve at least 0.9, where 1 is the maximum; inactive = score below 0.9). The note with it: HepG2 Attagene cis-factorial NF-kB reporter mRNA; actives raise or lower the signal. A digest of the protocol:
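Endogenous transcription factor activity in HepG2 was captured via cis-regulated reporter constructs; after 24 h dosing, reporter mRNA was reverse-transcribed, amplified, fluorescently labelled and sized by capillary electrophoresis, with activity fitted bidirectionally relative to DMSO.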

In assay [8] the target is human Peroxisome Proliferator-activated Receptor delta (PPARd), PPARD (gene 5467) (UniProt Q03181). Nature of the assay: ATG_PPARd_TRANS: Attagene TRANS-FACTORIAL HepG2 Assay for human Peroxisome Proliferator-activated Receptor delta (PPARd) (AID 2283002). A digest of the protocol:
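HepG2 cells transiently transfected with multiplexed GAL4-UAS reporter units and exogenous chimeric NR-Gal4 proteins; 24 h compound exposure. Reporter mRNA measured by RT-PCR, 6-FAM labelling, HpaI digestion and capillary electrophoresis; gain of signal versus DMSO.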

Assay [9] concerns the target human RAR-related Orphan Receptor beta (RORb), RORB (gene 6096) (UniProt Q92753). Nature of the assay: ATG_RORb_TRANS: Attagene TRANS-FACTORIAL HepG2 Assay for human RAR-related Orphan Receptor beta (RORb) (AID 2283010). Put shortly:
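HepG2, transient MRTU transfection (GAL4-UAS reporters, exogenous NR-Gal4 chimeras); 24 h compound exposure; total RNA → RT-PCR → 6-FAM primer extension → HpaI digest → CE fluorescence. Positive direction vs DMSO baseline.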

Assay [10] deals with Retinoic acid receptor RXR-alpha (Homo sapiens) (UniProt P19793). Nature of the assay: ATG_RXRa_TRANS: Attagene TRANS-FACTORIAL HepG2 Assay for human Retinoid X Receptor alpha (RXRa) (AID 2283012). A digest of the protocol: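 Read-out: fluorescent reporter-transcript fragments quantified by capillary electrophoresis after RT-PCR. Transiently transfected HepG2 cells carrying GAL4-UAS reporters and NR-GAL4 chimeras were exposed to chemical for 24 h; activity scored as increase over DMSO.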
Chain of Retinoic acid receptor RXR-alpha (Homo sapiens) (P19793 whole entry, looked up, the tested form may be a part): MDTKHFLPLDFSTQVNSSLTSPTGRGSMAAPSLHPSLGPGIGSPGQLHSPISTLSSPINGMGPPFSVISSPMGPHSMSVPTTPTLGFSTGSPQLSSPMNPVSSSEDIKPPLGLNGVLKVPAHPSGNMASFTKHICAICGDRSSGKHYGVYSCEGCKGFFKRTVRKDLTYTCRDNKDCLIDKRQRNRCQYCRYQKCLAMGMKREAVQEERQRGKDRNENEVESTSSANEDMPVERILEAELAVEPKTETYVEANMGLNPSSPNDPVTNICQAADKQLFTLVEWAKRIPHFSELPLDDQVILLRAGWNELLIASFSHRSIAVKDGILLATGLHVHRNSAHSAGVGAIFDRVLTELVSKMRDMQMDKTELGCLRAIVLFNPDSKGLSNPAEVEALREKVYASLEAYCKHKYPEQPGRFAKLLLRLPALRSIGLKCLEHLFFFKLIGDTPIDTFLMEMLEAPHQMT

The target of assay [11] is human Vitamin D Receptor (VDR), VDR (gene 7421) (UniProt P11473). Nature of the assay: ATG_VDR_TRANS: Attagene TRANS-FACTORIAL HepG2 Assay for human Vitamin D Receptor (VDR) (AID 2283022). A digest of the protocol:
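RT-PCR/capillary electrophoresis read-out of reporter mRNA induction in transiently transfected HepG2; 24 h dosing; chimeric NR-Gal4 (TRANS format); gain-of-signal fit against DMSO baseline.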

A short description of assay [12]: ATG_XTT_Cytotoxicity: Cytotoxicity Assessment in the Attagene TRANS-FACTORIAL HepG2 Assay (AID 2283584). A digest of the protocol:
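XTT readout of cell number in transfected HepG2 cells, 24 h post-dosing; DMSO serves as negative control and baseline, with activity taken as loss of viability signal.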

Assay [13] in a line: TOX21_p53_BLA_p3_viability: Viability Assessment in the Tox21 HCT-116 p53 Agonism Beta-lactamase Assay, Phase 3 (AID 2283593).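 Note: cells exposed to compound for 16 h before reading.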 A digest of the protocol: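 HCT-116 cells (4000/well) rested 5 h at 37C, then got DMSO compounds by pin tool (217-fold dilution) for 16 h at 37C, 5% CO2. After the bla read, CellTiter-Glo was added and luminescence read at 30 min, room temperature.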

Assay [14] is described as follows: CCTE_Harrill_HTTr_Viability_MCF7: CCTE's 6-hour Cell Viability Assessment for the High-Throughput Transcriptomics (HTTr) Platform, in MCF-7 cells cultured in DMEM + 10% fetal bovine serum, Harrill Lab (AID 2284010; active = hit-call score of the fitted dose curve at least 0.9, where 1 is the maximum; inactive = score below 0.9). A digest of the protocol:
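PI exclusion, high-content imaging; 8-pt dilution series, 6 h exposure; bidirectional fit vs DMSO (neg. ctrl/baseline); gain of signal = loss of membrane integrity.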

Assay [15] in a line: CCTE_Harrill_HTTr_Apoptosis_MCF7: CCTE's 6-hour Apoptosis Assessment for the High-Throughput Transcriptomics (HTTr) Platform, in MCF-7 cells cultured in DMEM + 10% fetal bovine serum, Harrill Lab (AID 2284011; active = hit-call score of the fitted dose curve at least 0.9, where 1 is the maximum; inactive = score below 0.9). A digest of the protocol:
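Read-out: CellEvent Caspase 3/7 Green signal by high content imaging, gain-of-signal indicating apoptosis. MCF-7 cells, DMEM + 10% FBS, eight-point dilution series, 6 h exposure. Curves fitted bidirectionally relative to DMSO negative control.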

Assay [16] addresses Nuclear receptor subfamily 4 group A member 2 (Homo sapiens) (UniProt P43354). Nature of the assay: ATG_NURR1_TRANS: Attagene TRANS-FACTORIAL HepG2 Assay for human Nuclear Receptor Related Protein 1 (NURR1) (AID 2282985). The conditions noted are these: HepG2 Attagene TRANS reporter, mRNA readout. A digest of the protocol: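 Chimeric NR-Gal4 proteins were expressed in human HepG2 cells bearing GAL4-UAS reporter units, and induced reporter mRNA was quantified 24 h post-dosing by RT-PCR and capillary electrophoresis.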

In assay [17] the target is Glucocorticoid receptor (Homo sapiens) (UniProt P04150). Nature of the assay: ATG_GR_TRANS: Attagene TRANS-FACTORIAL HepG2 Assay for human Glucocorticoid Receptor (GR) (AID 2282978).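 Note: activators score as hits since higher reporter transcript over DMSO is fitted.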 The conditions noted are these: HepG2 Attagene TRANS GR reporter, mRNA transcription. Put shortly:
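In this trans-factorial format, exogenous NR-GAL4 chimeric proteins in transfected HepG2 cells regulate GAL4-UAS reporter transcription. After 24 h treatment, reporter mRNA induction relative to DMSO is read by RT-PCR and capillary electrophoresis.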

Assay [18] concerns the target Nuclear receptor subfamily 1 group I member 2 (Homo sapiens) (UniProt O75469). Nature of the assay: ATG_PXR_TRANS: Attagene TRANS-FACTORIAL HepG2 Assay for human Pregnane X Receptor (PXR) (AID 2283008). A digest of the protocol: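 Multiplexed TRANS reporter panel in HepG2; this component tracks PXR-Gal4-driven reporter mRNA after 24 h dosing, measured by RT-PCR with capillary electrophoresis fluorescence, fitted against DMSO.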

The target in assay [19] is human RAR-related Orphan Receptor gamma (RORg), RORC (gene 6097) (UniProt P51449). Nature of the assay: ATG_RORg_TRANS: Attagene TRANS-FACTORIAL HepG2 Assay for human RAR-related Orphan Receptor gamma (RORg) (AID 2283011). A digest of the protocol: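 Transient MRTU transfection of HepG2 (TRANS format, exogenous NR-Gal4 chimera). 24 h dosing. Total RNA → oligo(dT) RT → PCR → 6-FAM labelling → HpaI cut → CE. Gain vs DMSO.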
Chain of human RAR-related Orphan Receptor gamma (RORg), RORC (gene 6097) (P51449 whole entry, looked up, the tested form may be a part): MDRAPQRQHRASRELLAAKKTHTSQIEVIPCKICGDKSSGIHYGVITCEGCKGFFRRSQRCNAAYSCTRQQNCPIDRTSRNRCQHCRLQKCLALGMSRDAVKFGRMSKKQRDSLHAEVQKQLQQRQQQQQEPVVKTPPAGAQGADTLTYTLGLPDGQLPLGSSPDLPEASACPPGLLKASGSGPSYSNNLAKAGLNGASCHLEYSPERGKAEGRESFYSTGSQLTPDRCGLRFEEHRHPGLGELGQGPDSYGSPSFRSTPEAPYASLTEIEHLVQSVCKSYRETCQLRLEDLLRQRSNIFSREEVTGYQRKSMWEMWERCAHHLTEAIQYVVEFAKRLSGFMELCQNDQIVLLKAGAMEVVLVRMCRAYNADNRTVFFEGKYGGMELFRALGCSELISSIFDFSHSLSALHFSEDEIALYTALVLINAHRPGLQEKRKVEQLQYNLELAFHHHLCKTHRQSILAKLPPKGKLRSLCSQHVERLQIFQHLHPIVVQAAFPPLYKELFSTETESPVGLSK

The target in assay [20] is human Peroxisome Proliferator-activated Receptor alpha (PPARa), PPARA (gene 5465) (UniProt Q07869). Nature of the assay: ATG_PPARa_TRANS: Attagene TRANS-FACTORIAL HepG2 Assay for human Peroxisome Proliferator-activated Receptor alpha (PPARa) (AID 2283001). A digest of the protocol:
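Exposure: 24 h, transiently transfected HepG2 cells. Endpoint: GAL4-UAS reporter mRNA, RT-PCR with capillary electrophoresis fluorescence. Baseline: DMSO; increases fitted.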

Chain of human Vitamin D Receptor (VDR), VDR (gene 7421) (P11473 whole entry, looked up, the tested form may be a part): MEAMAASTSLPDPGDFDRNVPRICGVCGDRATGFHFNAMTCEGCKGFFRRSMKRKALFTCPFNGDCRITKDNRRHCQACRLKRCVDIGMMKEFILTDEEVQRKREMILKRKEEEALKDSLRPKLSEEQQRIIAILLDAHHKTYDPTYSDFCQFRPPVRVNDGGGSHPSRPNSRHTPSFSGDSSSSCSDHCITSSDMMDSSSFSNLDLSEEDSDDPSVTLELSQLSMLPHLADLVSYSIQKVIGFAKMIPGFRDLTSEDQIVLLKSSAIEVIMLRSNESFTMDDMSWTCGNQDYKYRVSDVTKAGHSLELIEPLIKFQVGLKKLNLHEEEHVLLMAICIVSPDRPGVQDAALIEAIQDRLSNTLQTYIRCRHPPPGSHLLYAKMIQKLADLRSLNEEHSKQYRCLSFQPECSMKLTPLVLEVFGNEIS
Chain of human Peroxisome Proliferator-activated Receptor alpha (PPARa), PPARA (gene 5465) (Q07869 whole entry, looked up, the tested form may be a part): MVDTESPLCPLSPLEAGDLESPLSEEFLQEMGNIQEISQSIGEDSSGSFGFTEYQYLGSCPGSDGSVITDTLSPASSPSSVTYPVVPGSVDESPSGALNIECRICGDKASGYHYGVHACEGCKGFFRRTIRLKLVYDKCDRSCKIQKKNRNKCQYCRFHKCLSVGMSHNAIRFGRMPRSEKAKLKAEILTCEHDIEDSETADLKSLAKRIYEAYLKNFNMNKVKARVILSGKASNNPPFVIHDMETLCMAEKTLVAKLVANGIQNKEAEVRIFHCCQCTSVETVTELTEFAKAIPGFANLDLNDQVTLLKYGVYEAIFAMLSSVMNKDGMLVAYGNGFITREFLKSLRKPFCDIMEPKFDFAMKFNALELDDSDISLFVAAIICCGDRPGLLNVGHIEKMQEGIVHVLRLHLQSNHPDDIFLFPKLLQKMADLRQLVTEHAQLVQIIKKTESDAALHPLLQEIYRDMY
Chain of human RAR-related Orphan Receptor beta (RORb), RORB (gene 6096) (Q92753 whole entry, looked up, the tested form may be a part): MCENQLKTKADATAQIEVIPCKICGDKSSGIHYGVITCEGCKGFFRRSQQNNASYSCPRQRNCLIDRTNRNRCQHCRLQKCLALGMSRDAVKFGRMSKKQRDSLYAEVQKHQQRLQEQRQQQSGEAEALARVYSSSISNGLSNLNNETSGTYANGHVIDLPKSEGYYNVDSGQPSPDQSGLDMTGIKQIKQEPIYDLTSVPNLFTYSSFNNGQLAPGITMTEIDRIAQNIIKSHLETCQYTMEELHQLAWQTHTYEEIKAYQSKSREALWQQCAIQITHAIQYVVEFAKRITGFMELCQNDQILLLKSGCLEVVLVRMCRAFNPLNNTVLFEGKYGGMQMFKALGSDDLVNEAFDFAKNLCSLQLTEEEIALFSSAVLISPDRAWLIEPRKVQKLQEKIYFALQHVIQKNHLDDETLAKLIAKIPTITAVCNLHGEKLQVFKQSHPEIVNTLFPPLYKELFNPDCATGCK
Chain of Nuclear receptor subfamily 4 group A member 2 (Homo sapiens) (P43354 whole entry, looked up, the tested form may be a part): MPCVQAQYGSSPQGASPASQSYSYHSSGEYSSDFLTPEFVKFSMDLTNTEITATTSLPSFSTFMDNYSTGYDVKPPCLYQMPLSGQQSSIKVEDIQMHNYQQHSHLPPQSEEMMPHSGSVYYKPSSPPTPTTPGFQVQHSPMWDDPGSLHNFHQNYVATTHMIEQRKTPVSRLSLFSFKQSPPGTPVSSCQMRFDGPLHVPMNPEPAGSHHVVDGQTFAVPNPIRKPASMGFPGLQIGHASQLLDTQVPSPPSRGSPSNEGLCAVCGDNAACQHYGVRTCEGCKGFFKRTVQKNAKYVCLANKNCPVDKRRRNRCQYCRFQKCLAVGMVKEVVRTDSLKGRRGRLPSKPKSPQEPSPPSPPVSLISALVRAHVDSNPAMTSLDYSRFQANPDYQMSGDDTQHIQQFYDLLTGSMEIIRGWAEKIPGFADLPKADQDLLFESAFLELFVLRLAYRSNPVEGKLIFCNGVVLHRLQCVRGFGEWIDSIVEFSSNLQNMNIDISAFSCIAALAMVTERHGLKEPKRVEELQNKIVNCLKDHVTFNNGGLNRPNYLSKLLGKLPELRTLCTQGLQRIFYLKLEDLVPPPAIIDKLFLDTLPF
Chain of Retinoic acid receptor alpha (Homo sapiens) (P10276 whole entry, looked up): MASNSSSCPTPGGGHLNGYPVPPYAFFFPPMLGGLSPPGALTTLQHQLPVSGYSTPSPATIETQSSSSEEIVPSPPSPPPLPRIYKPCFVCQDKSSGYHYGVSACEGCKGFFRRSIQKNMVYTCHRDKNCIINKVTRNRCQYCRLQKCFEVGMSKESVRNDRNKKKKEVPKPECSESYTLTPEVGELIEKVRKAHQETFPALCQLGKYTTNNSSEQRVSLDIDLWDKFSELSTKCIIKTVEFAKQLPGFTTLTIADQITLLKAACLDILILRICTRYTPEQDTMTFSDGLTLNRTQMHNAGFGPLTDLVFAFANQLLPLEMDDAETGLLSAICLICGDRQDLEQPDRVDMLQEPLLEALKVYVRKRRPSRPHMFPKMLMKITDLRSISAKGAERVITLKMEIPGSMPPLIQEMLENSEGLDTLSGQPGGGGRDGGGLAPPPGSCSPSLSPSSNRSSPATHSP
Chain of Glucocorticoid receptor (Homo sapiens) (P04150 whole entry, looked up, the tested form may be a part): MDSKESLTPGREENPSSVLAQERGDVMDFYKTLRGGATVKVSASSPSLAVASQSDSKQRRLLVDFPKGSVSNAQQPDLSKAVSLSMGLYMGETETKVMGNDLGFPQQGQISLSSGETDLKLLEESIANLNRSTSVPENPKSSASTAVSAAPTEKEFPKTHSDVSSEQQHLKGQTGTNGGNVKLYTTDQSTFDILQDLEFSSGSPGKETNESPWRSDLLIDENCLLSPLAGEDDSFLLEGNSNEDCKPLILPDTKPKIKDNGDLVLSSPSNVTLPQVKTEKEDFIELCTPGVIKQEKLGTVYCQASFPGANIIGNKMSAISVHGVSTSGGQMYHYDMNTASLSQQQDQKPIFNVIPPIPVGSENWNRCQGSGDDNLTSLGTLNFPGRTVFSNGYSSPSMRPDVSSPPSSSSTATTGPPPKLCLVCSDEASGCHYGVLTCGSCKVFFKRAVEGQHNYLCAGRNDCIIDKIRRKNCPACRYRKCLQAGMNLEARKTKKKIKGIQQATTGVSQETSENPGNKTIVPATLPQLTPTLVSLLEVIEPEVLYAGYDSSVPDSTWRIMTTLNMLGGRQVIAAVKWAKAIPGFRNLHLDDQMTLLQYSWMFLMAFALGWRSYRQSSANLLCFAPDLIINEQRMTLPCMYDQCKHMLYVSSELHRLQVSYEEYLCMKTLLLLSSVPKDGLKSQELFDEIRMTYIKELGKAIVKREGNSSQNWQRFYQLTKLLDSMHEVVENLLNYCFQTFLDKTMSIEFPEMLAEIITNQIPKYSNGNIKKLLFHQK
Chain of Nuclear receptor subfamily 1 group I member 3 (Homo sapiens) (Q14994 whole entry, looked up, the tested form may be a part): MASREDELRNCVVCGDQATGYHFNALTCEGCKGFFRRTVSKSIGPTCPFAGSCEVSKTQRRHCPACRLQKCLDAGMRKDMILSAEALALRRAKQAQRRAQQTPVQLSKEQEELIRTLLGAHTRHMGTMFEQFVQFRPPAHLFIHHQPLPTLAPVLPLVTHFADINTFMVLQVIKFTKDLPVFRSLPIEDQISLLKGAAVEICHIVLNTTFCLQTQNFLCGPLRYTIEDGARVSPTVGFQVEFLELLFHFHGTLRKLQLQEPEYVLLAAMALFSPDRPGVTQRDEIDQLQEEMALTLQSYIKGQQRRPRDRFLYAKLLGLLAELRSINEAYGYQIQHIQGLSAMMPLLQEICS

On to `CCOP(=O)(OCC)Oc1ccc([N+](=O)[O-])cc1`, for which the result in assay [1], in [2], in [3], in assay [4], in assay [5] and in [6] was inactive. Besides, the call in assay [7], in assay [8], in assay [9], in assay [10], in [11] and in [12] was inactive. The result in [13], in [14] and in assay [15] was inactive.
As to `CCOP(O)OCC`, the outcome in assay [1], in assay [3], in assay [16], in assay [7], in assay [8] and in assay [10] was inactive. The compound was classed as inactive in assay [11] and in [12].
For `Cc1ccccc1CCl`, the result in assay [1], in [3], in assay [4], in assay [17], in assay [7] and in [8] was inactive. The compound was called inactive in [18], in assay [9], in assay [19] and in [10].
`CC1(C)CC(=O)CC(C)(C)N1[O]`: the compound was classed as inactive in [1], in assay [2], in [4], in assay [5], in assay [16] and in assay [7]. For the same compound, the result in assay [8], in [11] and in [12] was inactive.
Consider `CCC[N+](=O)[O-]`, for which the compound was classed as inactive in assay [2], in [3], in [5], in [7], in assay [8] and in [9]. The compound was called inactive in assay [19], in assay [11], in assay [12], in assay [13], in assay [14] and in assay [15].
With `O=C(CCN1CC1)OCC(CO)(COC(=O)CCN1CC1)COC(=O)CCN1CC1`, the compound was called inactive in assay [2], in assay [17], in [9], in assay [10] and in assay [13].
As for `CNC(=O)Oc1cc(C)c(SC)c(C)c1`, the result in [2], in [4], in assay [17], in [16], in assay [7] and in assay [20] was inactive. In addition, the outcome in assay [8], in assay [9], in assay [11], in [14] and in [15] was inactive. Besides, the AC50 in assay [3] is 36.4 µM (active).
For `C=CC(=O)OCC(CC)CCCC` (stereo unspecified), the concentration at half-maximal activity (AC50) in assay [1] is 19.8 µM (active). The call in assay [5], in [17], in assay [16], in [8], in assay [19] and in [11] was inactive. Moreover, the outcome in assay [13], in assay [14] and in [15] was inactive.
Take `O=C(O)COc1ccccc1`: the result in [3], in assay [7], in [20], in assay [18], in assay [10] and in [12] was inactive. Also, the outcome in assay [13] was inactive.
With `O=C(NC(=O)c1c(F)cccc1F)Nc1ccc(Oc2ccc(C(F)(F)F)cc2Cl)cc1F`, the compound was called inactive in assay [1], in assay [2], in [5], in [6], in [7] and in [20]. Also, the outcome in assay [8], in [18], in assay [10], in [11], in assay [12] and in assay [13] was inactive. Besides, the result in assay [14] and in assay [15] was inactive.
In the case of `C[N+](=O)[O-]`, the result in assay [3], in assay [17], in assay [6], in assay [7], in assay [8] and in assay [10] was inactive.
Turning to `CN(C)C(=O)C(c1ccccc1)c1ccccc1`, the result in assay [1], in assay [3], in [4], in [5], in assay [6] and in assay [16] was inactive. Also, the compound was called inactive in assay [7], in [20], in [8], in assay [9], in [19] and in assay [10]. The outcome in assay [11], in assay [12], in assay [13], in [14] and in assay [15] was inactive. Besides, the AC50 in assay [18] was 4.18 µM (active).
